Test results published in PubChem BioAssay (NCI).
This is part of a sample that, as a whole, favours compounds with a hit. Of some 83,000 tested, about 20% had one in any assay.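 96-well plates, one dose, 48 hours. Percent growth reported; active if below 10.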 Values without a mark were called inactive. Active and inactive are the calls of the source.

Assays:
Assay in all cases: NCI-60 one-dose screen, 48 h (100 = growth as untreated, 0 = no growth, -100 = all killed)
Details in all cases: 10 µM unless noted
SR leukemia = test system: SR leukemia
RPMI-8226 leukemia = test system: RPMI-8226 leukemia
OVCAR-8 ovarian = test system: OVCAR-8 ovarian
OVCAR-5 ovarian = test system: OVCAR-5 ovarian
OVCAR-4 ovarian = test system: OVCAR-4 ovarian
SK-OV-3 ovarian = test system: SK-OV-3 ovarian
IGROV1 ovarian = test system: IGROV1 ovarian
OVCAR-3 ovarian = test system: OVCAR-3 ovarian
HS 578T breast = test system: HS 578T breast
T-47D breast = test system: T-47D breast
BT-549 breast = test system: BT-549 breast
MDA-MB-435 melanoma = test system: MDA-MB-435 melanoma
SW-620 colon = test system: SW-620 colon
MCF7 breast = test system: MCF7 breast
HCT-116 colon = test system: HCT-116 colon
HCC-2998 colon = test system: HCC-2998 colon
KM12 colon = test system: KM12 colon
NCI/ADR-RES ovarian = test system: NCI/ADR-RES ovarian

| Structure (SMILES) | growth (SR leukemia) | growth (RPMI-8226 leukemia) | growth (OVCAR-8 ovarian) | growth (OVCAR-5 ovarian) [%] | growth (OVCAR-4 ovarian) | growth (SK-OV-3 ovarian) [%] | growth (IGROV1 ovarian) | growth (OVCAR-3 ovarian) | growth (HS 578T breast) [%] | growth (T-47D breast) | growth (BT-549 breast) [%] | growth (MDA-MB-435 melanoma) | growth (SW-620 colon) [%] | growth (MCF7 breast) | growth (HCT-116 colon) | growth (HCC-2998 colon) | growth (KM12 colon) | growth (NCI/ADR-RES ovarian) [%] |
| --- | --- | --- | --- | --- | --- | --- | --- | --- | --- | --- | --- | --- | --- | --- | --- | --- | --- | --- |
| CC(=C(c1ccc(OCCCN(C)C)cc1)c1ccc(OCCCN(C)C)cc1)c1ccc(Cl)cc1 | 21.7% | 79.3% | 100% | 100 | 108% | 103 | 87.1% | 91.1% | 81.8 | 74.9% | 109 | 89.3% | 87.8 | 37.9% | 64.6% | 81.7% | 84.2% |  |
| Brc1cc(-c2cc(-c3ccc4c(c3)OC=CO4)[nH]n2)cs1 | 60.9% | 81% | 99.4% | 115 | 97% | 86 | 66.1% |  | 90 | 62.1% | 109 | 28.4% | 82.1 | 25.1% | 84.1% | 94.7% | 64.2% | 65.4 |
| CCOC(=O)c1c(NC(=O)c2ccc(C(F)(F)F)cc2)sc2c3c(ccc12)OCN(C)C3 | -29.8% (active) | -36.9% (active) | -48% (active) | 54.2 | 82.4% | 93.5 | 41.9% | 2.17% (active) | 78.7 | 4.14% (active) |  | -16.8% (active) |  | -61.7% (active) | -75.8% (active) | -13.8% (active) | 12.1% | 51.9 |
| Cc1cccc(N2CCN(C3=C(Cl)C(=O)c4ncccc4C3=O)CC2)c1 | 3.39% (active) | 46.8% | 80.6% | 111 | 67% | 92.9 | 73.1% |  | 70.6 | -39.5% (active) | 97.9 | 11.8% | 11 | 5.92% (active) | -16.3% (active) | 107% | 92.2% | 78.7 |
| O=C1[C@@H]2Cc3c([nH]c4ccccc34)[C@@H](c3ccc(Cl)cc3)N2C(=O)CN1C1CCN(Cc2ccccc2)CC1 | -25.3% (active) | 18.9% | 43.9% | 90.1 | 49.1% | 80.5 | 29% |  | 65.9 | 81.7% | 77.6 | 64.2% | 65.9 | 19% | 9.43% (active) | 43.9% | 50.4% | 51.2 |
| O=C(N/N=C/c1cc2ccccc2nc1Cl)c1cc(-c2nc3ccccc3[nH]2)nc2ccccc12 | 83.6% | 82.7% | 96.3% | 106 | 86.3% | 106 | 87.5% |  | 108 | 67.5% | 85.9 | 101% | 101 | 89.7% | 98.8% | 104% |  | 93.3 |
| CCc1nnc(NC(=O)c2cc(-c3ccc(Cl)cc3Cl)oc2C)s1 | 96.5% | 87.7% | 90.3% | 92.7 | 48.4% | 106 | 87.8% |  | 86 | 61.7% | 90.4 | 90.6% | 93.3 | 84.9% | 42.2% | 111% |  | 88.7 |
| COc1cccc(N2CCN(C3=C(Cl)C(=O)c4ncccc4C3=O)CC2)c1 | 4.42% (active) | 55.8% | 82.8% | 124 | 80.5% | 93.8 | 80.8% |  | 84.4 | -48.1% (active) | 105 | 3.36% (active) | 14.3 | 19.1% | 1.4% (active) | 106% |  | 81.9 |
| COC(=O)c1ccc(NC2=C(Cl)C(=O)C(C)=C(C)C2=O)cc1 | 13.6% | 36.5% | 77.9% | 90.9 | 32.4% | 86.2 | 70.4% | 30.1% | 77.1 | -25.9% (active) | 77.5 | 7.22% (active) |  | 35.9% | 32.4% | 71.1% | 6.69% (active) |  |
| O=C1[C@@H]2Cc3c([nH]c4ccccc34)[C@H](c3ccc(Cl)cc3)N2C(=O)CN1C1CCN(Cc2ccccc2)CC1 | 4.81% (active) | 21.8% | 64.4% | 85.5 | 54.4% | 89.6 | 43.3% |  | 65.5 | 74.5% | 72.1 | 54.8% | 61.3 | 16.2% | 25.5% | 51.4% | 57.6% | 52.6 |
| C#Cc1nc(/C=C\CCCCCCC(=O)NO)cs1 | -19.7% (active) | -1.07% (active) | 40.9% | 45.7 | 69.9% | 91.6 | -68.2% (active) |  | 64.9 | 42.3% | 87.5 | 45.9% | 23.9 | 35.2% | 20.5% | 98.8% | 41.2% | 13.1 |
| COc1ccc(-c2c(C(N)=O)c(N)n(Cc3nc4ccccc4[nH]3)c(=O)c2C#N)c(OC)c1 | 90.5% | 99% | 97.2% | 110 | 108% | 90.9 | 72% |  | 99.2 | 89.6% | 105 | 109% | 105 | 76.5% | 104% | 110% | 99.8% | 102 |
| CCOC(=O)c1cccc(NC2=C(Cl)C(=O)C(C)=C(C)C2=O)c1 | 27.7% | 26.8% | 98.8% | 105 | -4.17% (active) | 107 | 32.2% | 99.8% | 95.9 | -37.5% (active) | 131 | 104% | 100 | 84.7% | 84.9% | 111% | 89.6% |  |
| C/C(=N\NC(=O)Nc1ccccc1)c1nnn(-c2ccc([N+](=O)[O-])cc2)c1C | 100% | 102% | 102% | 112 | 105% | 109 | 112% |  | 116 | 98.2% | 111 | 104% | 104 | 97.9% | 99.5% | 106% | 101% | 102 |
| COC(=O)[C@@H](Cc1c[nH]c2ccccc12)NC(=O)CCCCOc1cc(O)c2c(=O)cc(-c3ccccc3)oc2c1 | 72.3% | 71.8% | 87.5% | 104 | 80% | 97.7 | 87.5% |  | 80.9 | 59.7% | 90.7 | 91.6% | 95.8 | 94.9% | 92.1% | 96.5% | 95.3% | 80.9 |
| C/C(=C(/C)C1CC1CCNC1CCC(NC(=O)OC(C)(C)C)CC1)c1ccccc1 (stereo not drawn) | -25.5% (active) | 2.74% (active) | 81.6% | 84.4 | 78.5% | 88.8 | 72.1% |  | 84.1 | 45.5% | 85.5 | 52.8% | 60.7 | 15.5% | 33.6% | -55.6% (active) |  | 75.7 |
| CCCNNC(=O)c1ccc(-c2ccc(NC(=O)CCCCCCC(=O)N[C@H](C(=O)N3C[C@H](O)C[C@H]3C(=O)N[C@@H](C)c3ccc(-c4scnc4C)cc3)C(C)(C)C)cc2)cc1 | 17.9% | 2.23% (active) | 32.7% | 27.3 | 53.6% | 18.5 | 25.5% | 30.2% | 30.3 | 9.23% (active) | 50.5 | 8.72% (active) | 12.1 | 12% | 7.95% (active) | 19.4% |  |  |
| C=C(C)[C@@H]1CC[C@]2(C(=O)O)CC[C@]3(C)[C@H](CC[C@@H]4[C@@]5(C)C/C(=C/c6ccccn6)C(=O)C(C)(C)[C@@H]5CC[C@]43C)[C@@H]12 | 29.1% | 13% | 32% | 82.4 | 36.2% | 70.4 | 51.6% | 40.8% | 63.6 | 19% | 45.8 | 36.6% |  | 18.7% | 13.5% | 31.3% | 30.6% |  |
